Source: PubChem (National Center for Advancing Translational Sciences (NCATS))
KB-V1 MDR tox – qHTS assay for MDR1-selective chemotherapeutics: Primary screen using the drug-selected MDR subline cells KB-V1 | KB-V1 MDR cells viability, CellTiter-Glo, 72 h | Potency, µM (highest dose often 46.1 µM), hits mostly cytotoxic | hit rate 3.4% among 400,000 | AID 1347076, 2019; further: nearly all actives have a fitted effect of over 60% in size
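KB-V1, DMEM (no phenol red) + 10% FBS; cpd pin-transferred, titration series; 72 h, 37 degrees C; CellTiter-Glo, luminescence. Data normalized, curve-fit.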
DT40 TDP1 no CPT – qHTS for Inhibitors of human tyrosyl-DNA phosphodiesterase 1 (TDP1): qHTS in cells in absence of CPT; DT40 Tdp1-/- hTDP1 cells, no CPT, ATP luminescence, 48 h; Potency, µM (series often up to 46.2 µM), actives largely listed as inhibitors; hit rate 15% among 420,000; AID 686978, 2013; further: nearly all actives have a fitted effect of over 55% in size
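A cellular qHTS used chicken DT40 cells lacking endogenous Tdp1 but carrying stably transfected human TDP1. Compounds were applied without camptothecin, and cell growth kinetics were judged by ATP-dependent luminescence after ≥48 hr.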
HT1080 IDH1KD tx – qHTS for induction of synthetic lethality in tumor cells producing 2HG: qHTS for the HT-1080-IDH1KD cell line. HT-1080 IDH1 knockdown viability, ATP luminescence, 48 h. Potency, µM (doses to about 46.1 µM), actives largely listed as cytotoxic. hit rate 2% among 360,000. AID 686971, 2013
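In this qHTS, HT-1080 cells depleted of IDH1 are exposed for 48 h at 37 °C to compound titrations. Toxicity is scored from CellTiter-Glo luminescence, with DMSO as full viability and medium alone as none.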
TDP1 cell CPT – qHTS for Inhibitors of human tyrosyl-DNA phosphodiesterase 1 (TDP1): qHTS in cells in presence of CPT. chicken DT40 Tdp1-/-;hTDP1 cells + 20 nM CPT, ATP luminescence, 48 h. Potency, µM (top dose mostly 46.2 µM), usual class: inhibitors. hit rate 12% among 420,000; further: nearly all actives have a fitted effect of over 55% in size
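Cell growth measured by CellTiter-Glo luminescence after a minimum 48 h, 37 C compound exposure with 20 nM CPT in Tdp1-knockout DT40 cells stably expressing hTDP1, seeded 400/well; qHTS titration format.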
HT1080-NT tox – qHTS for induction of synthetic lethality in tumor cells producing 2HG: qHTS for the HT-1080-NT fibrosarcoma cell line | HT-1080-NT fibrosarcoma viability, CellTiter-Glo ATP luminescence, 48 h | Potency, µM (highest dose often 46.1 µM), usual class: cytotoxic | hit rate 1.6% among 360,000 | AID 686970, 2013;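 further: NT is the 2HG producing partner of a matched IDH1 knockdown line; nearly all actives have a fitted effect of over 55% in size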
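HT-1080-NT fibrosarcoma cells (2HG-overproducing), 750 cells/well in RPMI with 5% FBS, dosed after 2 h and incubated 48 h at 37C. CellTiter-Glo luminescence normalized to DMSO and no-cell wells; concentration-response curves fitted and classed.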
KB-3-1 cytotox – qHTS assay for MDR1-selective chemotherapeutics: Primary screen using the parental adenocarcinoma cell KB-3-1 | KB-3-1 viability, CellTiter-Glo ATP luminescence, 72 h | Potency, µM (doses to about 46.1 µM), hits mostly cytotoxic | hit rate 1.4% among 400,000 | AID 1347075, 2019; further: nearly all actives have a fitted effect of over 60% in size
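Using CellTiter-Glo luminescence, growth of non-resistant KB-3-1 adenocarcinoma cells is assessed 72 h after pin-tool compound addition at 37 °C. Normalized responses across the concentration series yield fitted curves.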
Numbers stand for hits; ! = repeats disagree. A selection: hits, their analogues and other compounds. The true share with any hit is near 19%. The call rests on the fitted dose curve; in most records, active means well fitted curve in the direction sought with a large enough effect; inconclusive means small, poorly fitted or top-dose-only effect, or another doubt; inactive means no such curve, though single readings can be large; an effect the other way counts as inactive or inconclusive.

COc1ccc(OC(=O)C(C)N2C(=O)c3ccccc3C2=O)cc1 (configuration not stated) was read as KB-V1 MDR tox inactive, DT40 TDP1 no CPT inactive, HT1080 IDH1KD tx inactive, TDP1 cell CPT inactive, HT1080-NT tox inactive and KB-3-1 cytotox inactive.
Cc1csc2nc(COc3ccccc3NC(=O)c3ccccc3Cl)cc(=O)n12 was read as KB-V1 MDR tox inconclusive, DT40 TDP1 no CPT 3.7µM, TDP1 cell CPT 4.6µM and KB-3-1 cytotox inactive.
Screening COc1ccc(C(=O)OCc2cc(=O)n3nc(-c4cccs4)sc3n2)cc1 returned KB-V1 MDR tox inactive, DT40 TDP1 no CPT inconclusive, TDP1 cell CPT inactive and KB-3-1 cytotox inactive.
Screening O=C(COC(=O)/C=C/c1cccc(C(F)(F)F)c1)NCCN1C(=O)CSC1=O returned DT40 TDP1 no CPT inconclusive, HT1080 IDH1KD tx inactive, TDP1 cell CPT inactive and HT1080-NT tox inactive.
Screening COc1ccc(C(=O)Nc2cccnc2Sc2ccc(Cl)cc2)cc1 returned KB-V1 MDR tox inactive, DT40 TDP1 no CPT inconclusive, HT1080 IDH1KD tx inactive, TDP1 cell CPT inactive, HT1080-NT tox inactive and KB-3-1 cytotox inactive.
`Cc1cc(N2CCN(c3ncccn3)CC2)nc2c(C)cccc12` gave KB-V1 MDR tox inactive, DT40 TDP1 no CPT 14.6µM, HT1080 IDH1KD tx inactive, TDP1 cell CPT inconclusive, HT1080-NT tox inactive and KB-3-1 cytotox inactive.
Screening C/C(=N\NC(=O)c1cc(-c2cccnc2)nc2ccccc12)c1ccc(O)cc1O returned KB-V1 MDR tox inconclusive, DT40 TDP1 no CPT 10.3µM, HT1080 IDH1KD tx inconclusive, TDP1 cell CPT 11.6µM, HT1080-NT tox inconclusive and KB-3-1 cytotox inconclusive.
For Cc1ccc(-n2c(C)cc(C(=O)COc3cccnc3[N+](=O)[O-])c2C)cc1 the results were KB-V1 MDR tox inactive, DT40 TDP1 no CPT 10µM, HT1080 IDH1KD tx inactive, TDP1 cell CPT 18µM, HT1080-NT tox inactive and KB-3-1 cytotox inactive.
Screening COC(=O)c1ccc2c(=O)n(CC3CCCO3)c(SCC(=O)Nc3ccccc3OC)nc2c1 (configuration not stated) returned KB-V1 MDR tox 3.3µM, DT40 TDP1 no CPT inconclusive, HT1080 IDH1KD tx inactive, TDP1 cell CPT inactive, HT1080-NT tox inactive and KB-3-1 cytotox inactive.
`Cc1cccc(-c2ccc(NC(=O)C3CCN(CC4CC4)CC3)cc2)c1` gave KB-V1 MDR tox inactive, DT40 TDP1 no CPT 18µM, HT1080 IDH1KD tx inconclusive, TDP1 cell CPT inconclusive, HT1080-NT tox 21µM and KB-3-1 cytotox inactive.
Screening COc1ccc(C2CCCN2C(=O)Nc2ccc(F)cc2)cc1OC (configuration not stated) returned KB-V1 MDR tox inactive, DT40 TDP1 no CPT inactive, HT1080 IDH1KD tx inactive, TDP1 cell CPT inactive, HT1080-NT tox inactive and KB-3-1 cytotox inactive.
`Cn1ncc2c(N3CCN(c4cccc(Cl)c4)CC3)ncnc21` gave DT40 TDP1 no CPT 5.8µM and TDP1 cell CPT inconclusive.
CCCS(=O)(=O)N1CCN(Cc2c[nH]c3ccccc23)CC1 was read as KB-V1 MDR tox inactive, DT40 TDP1 no CPT inconclusive, HT1080 IDH1KD tx inactive, TDP1 cell CPT inconclusive, HT1080-NT tox inactive and KB-3-1 cytotox inactive.
`O=C(NC(=S)Nc1c(Cl)cc(Cl)cc1Cl)c1ccccc1` gave KB-V1 MDR tox inconclusive, DT40 TDP1 no CPT 9.2µM, HT1080 IDH1KD tx inactive, TDP1 cell CPT 23µM, HT1080-NT tox inactive and KB-3-1 cytotox inactive.
Screening O=C(CSc1cccc[n+]1[O-])Nc1cc(Cl)ccc1[N+](=O)[O-] returned KB-V1 MDR tox inactive, DT40 TDP1 no CPT inconclusive, HT1080 IDH1KD tx inactive, TDP1 cell CPT inconclusive, HT1080-NT tox inactive and KB-3-1 cytotox inactive.
`COc1cc(/C=N\Nc2nc3ccccc3[nH]2)cc(OC)c1OC` gave KB-V1 MDR tox 5.8µM, DT40 TDP1 no CPT 11.6µM, HT1080 IDH1KD tx inactive, TDP1 cell CPT 20.6µM, HT1080-NT tox inactive and KB-3-1 cytotox inactive.
Screening Cc1ccc(N(Cc2cccs2)C(=O)C(C)Oc2ccc(Cl)c(C)c2)cc1 (configuration not stated) returned KB-V1 MDR tox inactive, DT40 TDP1 no CPT 9.2µM, TDP1 cell CPT 11.6µM and KB-3-1 cytotox inconclusive.
